The source of these data is PubChem BioAssay (NCATS).

Where “and” joins values, the source holds several entries; their conditions need not be identical. Equal values may be shown once. Records with an inconclusive call do not appear. Calls of active or inactive are those of the source. Unless noted, the call rests on the fitted dose curve; in most records, active means well fitted curve in the direction sought with a large enough effect; inconclusive means small, poorly fitted or top-dose-only effect, or another doubt; inactive means no such curve, though single readings can be large; an effect the other way counts as inactive or inconclusive. Some results are limits rather than exact numbers.

A short description of assay [1]: AP1 Signaling Pathway (AID 357; active means well fitted curve in either direction with a large enough effect, not every such curve was filed as active;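 further: ME-180 reporter cells stimulated with EGF at its EC50 level; on the % scale 0 is the no-effect control and ±100 the full control effect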). The following applies: ME-180 AP-1-bla reporter, EGF-induced, beta-lactamase ratio, 5 h. Put shortly:
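First, ME-180 AP-1-bla cells were cultured overnight at 37 °C in low-serum Opti-MEM. Next, titrated compounds with EC50 EGF were incubated 5 hours. Finally, CCF4 was added for 2.5 hours and the 460/530 nm ratio recorded.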

In assay [2] the target is Cytochrome P450 1A2 (Homo sapiens) (UniProt P05177). As to the kind of experiment: p450-cyp1a2 (AID 410; calls by dose curve). The settings on record: recombinant CYP1A2, luciferin-ME demethylation, luminescence; series mostly up to 57 µM. In outline: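 O-Demethylation of luciferin 6' methyl ether by human CYP1A2 is monitored as luciferase luminescence. Substrate sits at Km (100uM); enzyme is 20nM. Values are scaled to 57 uM furafylline as maximal inhibition.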

Assay [3] is described as follows: Stat Signaling Pathway (AID 446; active means well fitted curve in either direction with a large enough effect, not every such curve was filed as active;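 further: ME-180 cervical cancer cells given 40 pM IL-6 alongside compound; SIE-controlled beta-lactamase reporter measured as 460/530 nm FRET emission ratio; on the % scale 0 is the no-effect control and ±100 the full control effect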). The following applies: ME-180 (cervical carcinoma) SIE beta-lactamase reporter, IL-6 stimulated, 5 h. In outline:
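FRET read-out (405 nm excitation, 460/530 nm emission) of a beta-lactamase reporter under a STAT-inducible element in ME-180 cervical carcinoma cells. Cells with compound receive 40 pM IL-6 for 5 h. Values are normalised to AC90 stimulation and AC90 JAK-inhibitor controls.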

Assay [4] deals with Glucocorticoid receptor (Homo sapiens) (UniProt P04150). Nature of the assay: GR-GFP Redistribution (AID 450;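 active means compounds whose dose series gives a full or clear partial fitted curve of increased nuclear translocation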; further: potency means the concentration at half of the fitted maximal effect). The settings on record: U2OS GR-GFP nuclear translocation, laser cytometry, 2 h.
Assay [5] has the same target. Nature of the assay: GR-EFC Redistribution (AID 451; calls by dose curve; further: potency means the concentration at half of the fitted maximal effect). The following applies: CHO-K1 GR-EFC translocation, beta-gal luminescence, 2 h. In outline:
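CHO-K1 cells stably expressing nuclear-localized β-gal enzyme acceptor and GR fused C-terminally to the enzyme donor fragment; ligand-driven nuclear translocation restores β-gal by complementation. Compounds titrated up to 46 uM final, 2 h at 37 °C; luminescence read.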

The target of assay [6] is Mitogen-activated protein kinase 10 (Mus musculus) (UniProt Q61831). Nature of the assay: JNK3 AlphaScreen Assay (AID 530; active means well fitted curve in either direction with a large enough effect, not every such curve was filed as active;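 further: kinase came from lysate of stimulated human HepG2 cells; signal reports phosphorylation of biotinylated GST-cJun 1-79 at Ser73 with 10 µM ATP; on the % scale 0 is the no-effect control and ±100 the full control effect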). The settings on record: JNK3 lysate, c-Jun phosphorylation; series mostly up to 57.1 µM. Put shortly:
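Phosphorylation of biotinylated GST-cJun(1-79) at Ser73 is measured by AlphaScreen proximity luminescence. Enzyme is JNK3 in HepG2 lysates activated with interleukin-1beta and tumor necrosis factor alpha; ATP is 10 uM final.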

Assay [7] deals with Guanine nucleotide-binding protein G(i) subunit alpha-1 (Homo sapiens) (UniProt P63096). As to the kind of experiment: qHTS Assay for Inhibitors of RGS12 GoLoco Motif Activity (Green Fluorophore) (AID 879).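 Further: 0% = labeled peptide with Gαi1 and full inhibition = labeled peptide alone without protein; negative values mean loss of peptide binding seen as reduced polarization.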 The following applies: Galphai1/FITC-RGS12 GoLoco peptide, fluorescence polarization; series mostly up to 57.1 µM. In outline:
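A drop in FITC polarization marked displacement of the FITC-tagged RGS12 GoLoco peptide (10 nM) from Gαi1 (50 nM). Compounds were incubated 10 min at room temperature in Tris pH 7.5 buffer containing 150 mM NaCl, 0.1 mM GDP and 0.05% NP40; unlabeled peptide titration served as control.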

Assay [8] concerns the target Pyruvate kinase (Leishmania mexicana) (UniProt Q27686). Nature of the assay: qHTS Validation Assay for Inhibitors of Leishmania Mexicana Pyruvate Kinase (AID 945).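 Further: 0% = DMSO only neutral control wells.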 The settings on record: purified L. mexicana pyruvate kinase, enzyme activity, E451W mutant enzyme; series mostly up to 57.5 µM. Put shortly:
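Luminescent ATP detection (PKLight) after a 1 h room-temperature reaction of 0.2 nM LmPYK E451W mutant with 0.5 mM PEP and 0.1 mM ADP at pH 7.2. Activity is normalized to DMSO-only control wells.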

In assay [9] the target is Pyruvate kinase PKM (Homo sapiens) (UniProt P14618). Nature of the assay: qHTS Assay for Activators of Human Muscle Pyruvate Kinase (AID 954; active means well fitted curve in the direction sought with a large enough effect, not every such curve was filed as active;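 further: 0% = uninhibited enzyme and -100% = no enzyme or full thiadiazolimine inhibition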). The following applies: purified human muscle pyruvate kinase, luciferase-coupled luminescence, 1 h; series mostly up to 57.5 µM. In outline: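 ATP production by PKM2 detected via luciferase luminescence after 1 h room-temperature reaction (0.1 nM enzyme, PEP at Km 0.5 mM, ADP 0.1 mM, pH 7.2 imidazole buffer). Inhibition scaled to no-enzyme control; activation referenced to 0.3 nM enzyme wells.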

Assay [10] concerns the target alpha-glucosidase (Oryza sativa, rice) (UniProt Q653V4). As to the kind of experiment: Counterscreen for Glucocerebrosidase Inhibitors: qHTS Assay for Rice alpha-Glucosidase at pH 5.0 (AID 997).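 Further: 0% = full activity with enzyme and -100% = basal without enzyme.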 The settings on record: rice alpha-glucosidase enzyme activity; series mostly up to 76.9 µM. Put shortly:
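Endpoint fluorogenic assay at pH 5.0: compounds (0.7 nM to 77 uM) titrated against 4 nM rice enzyme and 400 uM 4-MU-alpha-glucoside for 20 min at room temperature; NaOH/glycine stop, read ex 365/em 440 nm, Hill-fitted AC50.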

Assay [11] in a line: qHTS Assay for Lipid Storage Modulators (AID 1519; calls by dose curve). The following applies: Drosophila S3 cells, BODIPY lipid droplet/cell ratio, laser cytometry, cells loaded with oleic acid; for activity change, negative = inhibition: at 25.7 µM (top of the series). In outline: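 Cells seeded at 5,000 per well were treated with compounds over a concentration series and loaded with oleic acid (400 uM, as added). Lipid droplet fluorescence (488 nm excitation, 500-530 nm channel) was read by laser-scanning cytometry and normalized to 20 uM Triacsin C.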

The target in assay [12] is ATP-dependent 6-phosphofructokinase (Trypanosoma brucei brucei) (UniProt O15648). Nature of the assay: qHTS Assay to Find Inhibitors of T. brucei phosphofructokinase: hit validation (AID 492961).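 Further: luminescence reports ADP formed as PFK phosphorylates fructose-6-phosphate with ATP; on the % scale 0 is the no-effect control and ±100 the full control effect.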 The following applies: T. brucei PFK, ADP-Glo luminescence; series mostly up to 24.3 µM. Put shortly: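 Reaction: 0.1 M triethanolamine pH 8.0, 5 mM MgCl2, F6P 0.5 mM, ATP 0.1 mM, PFK 1.25 nM, 45 min RT. Read-out: ADP-Glo luminescence. Analysis: concentration-response fits, classed by r2 and efficacy.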

In assay [13] the target is Ubiquitin carboxyl-terminal hydrolase 1 (Homo sapiens) (UniProt O94782). Nature of the assay: Inhibitors of USP1/UAF1: Pilot qHTS (AID 504865).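 Further: rhodamine fluorescence freed from ubiquitin-rhodamine substrate followed over time; top concentration of the series differs between compounds; on the % scale 0 is the no-effect control and ±100 the full control effect; nearly all actives have a fitted effect of over 35% in size.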 The following applies: purified USP1/UAF1, Ub-rhodamine cleavage fluorescence; series mostly up to 54.9 µM. In outline:
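1nM USP1/UAF1 + cpd, 15 min RT; start w/ Ub-Rho 150nM final; kinetic FL 480/540 nm, 6 reads q60 s. Buffer 50mM HEPES pH 7.8, 0.5mM EDTA, 1mM TCEP, 0.01% Tween-20, 0.1 mg/ml BSA.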

In assay [14] the target is Luciferin 4-monooxygenase (Photinus pyralis) (UniProt P08659). Nature of the assay: Biochemical firefly luciferase enzyme assay for NPC (AID 624030).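 Further: purified P. pyralis luciferase at 10 nM with luciferin and ATP substrate; 0% = DMSO and -100% = full luciferase inhibition by PTC124 control; nearly all actives have a fitted effect of over 70% in size.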 The following applies: purified P. pyralis luciferase, luminescence, 5 min; series mostly up to 58.6 µM. Put shortly: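 Counter-screen for direct inhibition of the luciferase enzyme by approved-drug library compounds, run at 10 nM enzyme in 50 mM Tris acetate (final). Luminescence was read within 5 min of enzyme-buffer addition and normalized to PTC124 versus DMSO (0%).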

Assay [15] can be described thus: qHTS profiling for inhibitors of Plasmodium falciparum proliferation (AID 504749).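 Further: 0% = DMSO vehicle and full inhibition = artemisinin control; nearly all actives have a fitted effect of over 60% in size.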 The following applies: P. falciparum in erythrocytes, SYBR Green DNA, 72 h, at 12.8 µM (top of the series). In outline:
(§1)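 Quantitative HTS: compounds pinned into medium, infected erythrocytes added (0.3% parasitemia, 2.5% hematocrit), 72 h culture at 37 C under 5% CO2. Saponin/Triton lysis with SYBR Green I, overnight RT, then fluorescence read.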

The test system of the next assay is AS120. The description is as above. The following applies: P. falciparum in erythrocytes, SYBR Green DNA, 72 h; series mostly up to 28.7 µM. Put shortly:
as §1

A further assay concerns CP238. The description is as above. The following applies: P. falciparum in erythrocytes, SYBR Green DNA, 72 h; series mostly up to 12.8 µM. Put shortly: as §1
For a further assay, the system named is FAB9. The assay is described as above. The settings on record: P. falciparum in erythrocytes, SYBR Green DNA, 72 h; series mostly up to 12.8 µM. Put shortly: as §1
The target in assay [16] is 3',5'-cyclic-AMP phosphodiesterase 4B (Homo sapiens) (UniProt Q07343). Nature of the assay: qHTS Assay for Inhibitors of PDE-IV (AID 607; active means well fitted activation curve with a large enough effect in the main read-out, with a control signal flat, not every such curve was filed as active; further: % of control where 0% means no effect). The settings on record: HEK293 ACTOne CNG channel cells, membrane potential fluorescence; series mostly up to 22.9 µM. In outline: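 Cell-based read-out of cAMP via a modified cyclic nucleotide-gated channel and membrane potential dye (535/590 nm) in HEK293 cells expressing PDE4 endogenously. Compounds tested up to 22.9 uM final; 100 uM RO 20-1724 reference.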

Assay [17] can be described thus: NFAT Signaling Pathway (AID 444; active means well fitted curve in either direction with a large enough effect, not every such curve was filed as active). The settings on record: Jurkat NFAT-bla M1, carbachol, beta-lactamase ratio, 5 h; at 7.69 µM (top of the series) unless noted. Put shortly:
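Jurkat cells carrying an NFAT-driven β-lactamase reporter and co-transfected muscarinic M1 receptor were treated with compound plus carbachol (1 uM final, an EC50 level) for 5 h at 37 °C. CCF4 loading followed for 1 h at RT; 460/530 nm ratio gave %activity.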

[18] abbreviates: measured here: cell count channel max response.
Setting [19] is: measured here: lipid channel max response.
Setting [20] is: at 7.69 µM (top of the series) unless noted.

Glucocorticoid receptor (Homo sapiens), sequence (P04150 whole entry, looked up): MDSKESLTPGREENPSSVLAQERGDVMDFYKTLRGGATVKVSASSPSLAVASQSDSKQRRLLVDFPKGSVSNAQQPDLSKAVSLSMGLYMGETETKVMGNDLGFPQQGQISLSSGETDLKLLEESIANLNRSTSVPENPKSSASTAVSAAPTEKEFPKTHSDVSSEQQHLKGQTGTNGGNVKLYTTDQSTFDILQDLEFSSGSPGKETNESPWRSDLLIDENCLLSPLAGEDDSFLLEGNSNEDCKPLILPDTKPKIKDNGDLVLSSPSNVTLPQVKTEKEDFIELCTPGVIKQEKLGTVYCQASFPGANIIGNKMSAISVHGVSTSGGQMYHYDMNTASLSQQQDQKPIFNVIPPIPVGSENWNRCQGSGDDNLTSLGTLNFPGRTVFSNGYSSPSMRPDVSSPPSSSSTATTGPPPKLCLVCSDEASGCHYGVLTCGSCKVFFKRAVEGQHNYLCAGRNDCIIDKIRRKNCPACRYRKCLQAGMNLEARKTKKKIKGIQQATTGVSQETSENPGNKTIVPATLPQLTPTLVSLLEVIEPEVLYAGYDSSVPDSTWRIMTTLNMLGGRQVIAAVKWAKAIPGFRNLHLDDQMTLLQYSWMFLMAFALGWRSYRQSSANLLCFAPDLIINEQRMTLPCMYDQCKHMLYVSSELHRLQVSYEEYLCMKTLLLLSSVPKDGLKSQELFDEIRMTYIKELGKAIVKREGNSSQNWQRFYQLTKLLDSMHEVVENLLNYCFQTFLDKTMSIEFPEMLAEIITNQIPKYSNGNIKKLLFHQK
Cytochrome P450 1A2 (Homo sapiens), sequence (P05177 whole entry, looked up): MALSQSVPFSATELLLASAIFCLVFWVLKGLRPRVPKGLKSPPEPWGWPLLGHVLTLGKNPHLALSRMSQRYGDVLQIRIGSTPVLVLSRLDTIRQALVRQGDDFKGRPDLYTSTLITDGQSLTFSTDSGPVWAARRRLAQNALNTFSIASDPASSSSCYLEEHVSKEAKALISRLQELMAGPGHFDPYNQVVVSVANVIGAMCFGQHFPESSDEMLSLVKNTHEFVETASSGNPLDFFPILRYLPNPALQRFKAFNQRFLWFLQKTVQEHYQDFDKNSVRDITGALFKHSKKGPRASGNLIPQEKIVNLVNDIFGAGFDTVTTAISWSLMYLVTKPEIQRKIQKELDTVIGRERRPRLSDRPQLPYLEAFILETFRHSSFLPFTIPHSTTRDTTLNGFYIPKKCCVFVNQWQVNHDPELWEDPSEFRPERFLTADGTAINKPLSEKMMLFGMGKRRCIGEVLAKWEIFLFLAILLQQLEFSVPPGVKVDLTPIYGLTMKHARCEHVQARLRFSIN
3',5'-cyclic-AMP phosphodiesterase 4B (Homo sapiens), sequence (Q07343 whole entry, looked up): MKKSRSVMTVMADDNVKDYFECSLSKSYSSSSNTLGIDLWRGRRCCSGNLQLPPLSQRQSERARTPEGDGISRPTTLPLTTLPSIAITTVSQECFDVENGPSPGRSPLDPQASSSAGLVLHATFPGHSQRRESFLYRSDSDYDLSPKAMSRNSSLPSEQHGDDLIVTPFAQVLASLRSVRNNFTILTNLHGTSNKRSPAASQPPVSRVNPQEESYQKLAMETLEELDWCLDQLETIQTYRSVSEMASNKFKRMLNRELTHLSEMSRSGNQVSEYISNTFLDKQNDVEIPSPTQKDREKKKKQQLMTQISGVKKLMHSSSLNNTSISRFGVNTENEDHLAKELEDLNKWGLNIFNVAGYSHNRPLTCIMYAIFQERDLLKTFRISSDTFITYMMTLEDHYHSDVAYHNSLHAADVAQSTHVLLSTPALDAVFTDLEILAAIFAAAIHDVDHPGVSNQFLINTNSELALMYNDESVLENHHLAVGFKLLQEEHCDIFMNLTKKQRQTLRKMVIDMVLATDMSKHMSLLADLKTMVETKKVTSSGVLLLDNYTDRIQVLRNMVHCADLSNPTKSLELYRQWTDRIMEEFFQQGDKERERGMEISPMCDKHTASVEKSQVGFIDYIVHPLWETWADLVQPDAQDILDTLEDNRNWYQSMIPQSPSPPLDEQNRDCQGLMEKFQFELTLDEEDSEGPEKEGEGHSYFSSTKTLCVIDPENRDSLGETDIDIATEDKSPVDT
ATP-dependent 6-phosphofructokinase (Trypanosoma brucei brucei), sequence (O15648 whole entry, looked up): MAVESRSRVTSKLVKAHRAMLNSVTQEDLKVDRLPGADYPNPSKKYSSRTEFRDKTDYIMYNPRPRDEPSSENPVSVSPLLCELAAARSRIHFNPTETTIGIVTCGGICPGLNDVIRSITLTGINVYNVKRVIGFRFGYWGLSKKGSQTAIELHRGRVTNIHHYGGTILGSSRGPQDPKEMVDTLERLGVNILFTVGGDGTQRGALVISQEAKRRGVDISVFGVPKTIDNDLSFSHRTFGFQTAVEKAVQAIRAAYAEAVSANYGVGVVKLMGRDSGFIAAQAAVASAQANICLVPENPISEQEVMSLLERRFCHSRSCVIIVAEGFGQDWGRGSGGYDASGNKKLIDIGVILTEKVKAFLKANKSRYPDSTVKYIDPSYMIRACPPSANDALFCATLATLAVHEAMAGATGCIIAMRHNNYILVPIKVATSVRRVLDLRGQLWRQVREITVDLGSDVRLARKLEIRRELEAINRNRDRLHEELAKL
Pyruvate kinase PKM (Homo sapiens), sequence (P14618 whole entry, looked up): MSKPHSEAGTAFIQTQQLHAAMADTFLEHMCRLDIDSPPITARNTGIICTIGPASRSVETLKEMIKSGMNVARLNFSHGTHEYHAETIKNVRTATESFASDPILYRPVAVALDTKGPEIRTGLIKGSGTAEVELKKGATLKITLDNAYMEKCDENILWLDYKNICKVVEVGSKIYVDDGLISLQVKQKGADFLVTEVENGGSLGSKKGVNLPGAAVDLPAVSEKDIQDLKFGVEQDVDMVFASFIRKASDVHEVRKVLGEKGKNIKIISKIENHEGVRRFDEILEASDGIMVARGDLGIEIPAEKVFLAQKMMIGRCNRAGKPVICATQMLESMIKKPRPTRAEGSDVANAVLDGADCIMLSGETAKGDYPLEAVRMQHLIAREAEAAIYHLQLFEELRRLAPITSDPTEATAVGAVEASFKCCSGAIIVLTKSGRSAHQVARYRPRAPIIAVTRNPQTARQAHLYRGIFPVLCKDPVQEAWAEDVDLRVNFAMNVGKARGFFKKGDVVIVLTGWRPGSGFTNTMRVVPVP
Pyruvate kinase (Leishmania mexicana), sequence (Q27686 2-499 E452W): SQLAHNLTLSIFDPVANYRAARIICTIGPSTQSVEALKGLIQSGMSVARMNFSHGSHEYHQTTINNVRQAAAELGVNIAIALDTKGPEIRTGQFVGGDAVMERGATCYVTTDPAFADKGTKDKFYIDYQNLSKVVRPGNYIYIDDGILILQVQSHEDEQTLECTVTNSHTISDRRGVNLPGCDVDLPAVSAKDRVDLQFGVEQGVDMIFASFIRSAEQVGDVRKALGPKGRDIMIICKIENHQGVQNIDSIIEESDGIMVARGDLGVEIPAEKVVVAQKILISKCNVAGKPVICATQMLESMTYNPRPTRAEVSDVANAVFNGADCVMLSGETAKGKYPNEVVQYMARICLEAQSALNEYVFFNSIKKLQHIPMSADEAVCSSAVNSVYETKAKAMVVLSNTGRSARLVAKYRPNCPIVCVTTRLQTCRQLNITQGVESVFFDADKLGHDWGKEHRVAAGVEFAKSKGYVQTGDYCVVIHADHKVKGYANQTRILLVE
Luciferin 4-monooxygenase (Photinus pyralis), sequence (P08659 whole entry, looked up): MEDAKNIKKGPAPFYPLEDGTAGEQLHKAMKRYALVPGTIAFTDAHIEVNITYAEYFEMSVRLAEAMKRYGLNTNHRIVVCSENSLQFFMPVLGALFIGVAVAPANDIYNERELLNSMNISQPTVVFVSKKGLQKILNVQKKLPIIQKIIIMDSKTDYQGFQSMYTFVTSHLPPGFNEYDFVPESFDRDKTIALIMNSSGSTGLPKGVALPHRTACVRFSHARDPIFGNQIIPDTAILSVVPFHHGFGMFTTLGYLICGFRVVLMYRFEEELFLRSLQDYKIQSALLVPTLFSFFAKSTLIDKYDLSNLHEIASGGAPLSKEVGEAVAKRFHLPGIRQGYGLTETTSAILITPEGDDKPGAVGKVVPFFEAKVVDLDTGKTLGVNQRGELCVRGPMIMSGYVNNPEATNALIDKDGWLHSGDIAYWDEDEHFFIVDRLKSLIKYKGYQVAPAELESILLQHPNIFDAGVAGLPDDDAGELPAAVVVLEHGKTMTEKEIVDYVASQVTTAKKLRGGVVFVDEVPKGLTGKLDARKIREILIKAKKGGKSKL
Guanine nucleotide-binding protein G(i) subunit alpha-1 (Homo sapiens), sequence (P63096 whole entry, looked up): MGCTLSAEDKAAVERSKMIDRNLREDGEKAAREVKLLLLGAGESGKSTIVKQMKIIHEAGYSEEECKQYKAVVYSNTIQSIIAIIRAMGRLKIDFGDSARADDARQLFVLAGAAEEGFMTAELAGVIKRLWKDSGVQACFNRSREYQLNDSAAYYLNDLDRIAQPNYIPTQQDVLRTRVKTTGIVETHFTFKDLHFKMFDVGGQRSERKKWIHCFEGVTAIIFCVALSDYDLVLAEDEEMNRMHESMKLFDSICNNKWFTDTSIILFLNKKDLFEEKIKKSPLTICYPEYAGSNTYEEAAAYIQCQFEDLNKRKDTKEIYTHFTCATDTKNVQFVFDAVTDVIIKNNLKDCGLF

Take `CC(=O)O[C@@H](C)C[N+](C)(C)C`: the results for the activity change, negative = inhibition in assay [1] (at 17.2 µM (top of the series)), in [1] (at 38 µM (top of the series)) and in [11] were 20.9% (inactive), 13.8% (inactive) and -1.12% (inactive), respectively. Besides, the Potency entry (in assay [2]; in [6]; in assay [7]; in assay [13]; in the assay on AS120; in the assay on CP238) was “inactive” in each case. Moreover, the Potency entry with FAB9 was “inactive”. Moreover, the activity, negative = inhibition is -1.77% (inactive) in assay [3] (at 17.2 µM (top of the series)), 30.8% (inactive) in assay [3] (at 38 µM (top of the series)), 0.161% (inactive) in assay [15] (parasite line A) and 7.9% (inactive) in [15] (parasite line B). Also, the Potency was > 46 µM (inactive) and > 20.6 µM (inactive) in [4]; > 46 µM (inactive) and > 20.6 µM (inactive) in assay [5]. The result in assay [8], in [9], in assay [10], in [12] and in [14] was inactive. Besides, the max response was -2.61% in assay [11] (setting [18]) and -4.64% in assay [11] (setting [19]).

For the compound `CN(C)CC[C@@H](c1ccccc1)c1ccccn1`, the results for the activity change, negative = inhibition in assay [1] (at 17.2 µM (top of the series)), in [1] (at 38 µM (top of the series)) and in assay [11] were 4.02% (inactive), 8.55% (inactive) and 1.47% (inactive), respectively. Further, the Potency entry in [2], in assay [6], in assay [16], in [7] and in [13] was “inactive” throughout. The figures for the activity, negative = inhibition in [3] (at 17.2 µM (top of the series)) and in [3] (at 38 µM (top of the series)) were 8.97% (inactive) and 22.6% (inactive), respectively. The Potency is > 46 µM (inactive) and > 20.6 µM (inactive) in assay [4]; > 46 µM (inactive) and > 20.6 µM (inactive) in assay [5]. Moreover, the compound was called inactive in assay [8], in [9] and in [10]. The max response in assay [11] (setting [18]) was determined as 1.01%; in assay [11] (setting [19]) it was 2.03%.

With `C[n+]1ccccc1/C=N\O`, the figures for the activity change, negative = inhibition in assay [1] (setting [20]), in assay [17] and in [11] were 1.66% [at 17.2 µM] (inactive), 3.73% [at 17.2 µM] (inactive) and -1.41% (inactive), respectively. For the same compound, the Potency entry (in assay [2]; in assay [6]; in [16]; with AS120; in the assay with CP238; in the assay with FAB9) was “inactive” throughout. Besides, the activity, negative = inhibition in [3] (setting [20]) was 2.75% [at 17.2 µM] (inactive); in assay [15] (parasite line A), 14% (inactive); in [15] (parasite line B), 8.58% (inactive). Moreover, the Potency in [4] and in [5] was > 20.6 µM (inactive) throughout. Besides, the max response was -5.77% in assay [11] (setting [18]) and -7.21% in assay [11] (setting [19]). The compound was classed as inactive in [12] and in [14].
